Source: PubChem BioAssay (Tox21)
Where “and” joins values, the source holds several entries; their conditions need not be identical. Equal values may be shown once. Results filed as inconclusive are left out. A call without a number means that no potency is given here. A number with no mark means an inactive call. Calls of active or inactive are those of the source. Unless noted, calls come from the whole dose curve; as a rule, active = well fitted curve in the direction sought with a large enough effect in the repeat runs; inconclusive = weak or mixed curves; inactive = no such curve, though single readings can be large; an effect the other way counts as inactive or inconclusive.

Key:
[1] = qHTS assay to identify small molecule that activate the aryl hydrocarbon receptor (AhR) signaling pathway - cell viability counter screen (AID 743086);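 note: HepG2 liver cells carrying the AhR DRE luciferase reporter; series mostly up to about 70 µM; nearly all actives have a fitted effect of over 45% in size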
Procedure, shortened: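 Cytotoxicity counter screen: CellTiter-Fluor signal (30 min, 37 C) in 4000 HepG2 cells/well carrying the DRE-luciferase reporter, following 24 h compound exposure at 37 C.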

[2] = biological target: Peroxisome proliferator-activated receptor gamma (Homo sapiens) (UniProt P37231); assay: qHTS assay to identify small molecule agonists of the peroxisome proliferator-activated receptor gamma (PPARg) signaling pathway (AID 743094; active = well fitted activation curve with a large enough effect in the signal ratio in the repeat runs, not every such curve was filed as active; the % refers to the signal ratio)
Chain of Peroxisome proliferator-activated receptor gamma (Homo sapiens) (P37231 whole entry, looked up): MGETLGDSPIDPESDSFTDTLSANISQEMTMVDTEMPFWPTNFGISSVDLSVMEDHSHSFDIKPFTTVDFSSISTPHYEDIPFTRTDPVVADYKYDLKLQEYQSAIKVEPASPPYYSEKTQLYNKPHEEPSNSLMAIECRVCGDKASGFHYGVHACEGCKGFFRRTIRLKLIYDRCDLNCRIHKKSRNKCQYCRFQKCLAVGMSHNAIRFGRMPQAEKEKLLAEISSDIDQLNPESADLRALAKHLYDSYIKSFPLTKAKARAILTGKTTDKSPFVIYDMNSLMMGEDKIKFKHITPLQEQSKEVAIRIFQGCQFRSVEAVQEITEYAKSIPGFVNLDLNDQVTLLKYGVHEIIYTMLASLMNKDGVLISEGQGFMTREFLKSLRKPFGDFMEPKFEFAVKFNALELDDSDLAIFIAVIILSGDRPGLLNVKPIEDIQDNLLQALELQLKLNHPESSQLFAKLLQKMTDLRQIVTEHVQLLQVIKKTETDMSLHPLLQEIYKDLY
Procedure, shortened: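 GeneBLAzer PPARg UAS-bla HEK293H cells carrying a stably integrated beta-lactamase reporter were pre-incubated 5 h at 37C, then exposed to compounds in DMSO for 17 h at 37C; LiveBLAzer B/G FRET substrate was added for 1 h at room temperature and fluorescence read.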

[3] = biological target: Peroxisome proliferator-activated receptor gamma (Homo sapiens) (UniProt P37231); assay: qHTS assay to identify small molecule antagonists of the peroxisome proliferator-activated receptor gamma (PPARg) signaling pathway (AID 743191; calls by dose curve; note: series mostly up to about 63 µM; nearly all actives have a fitted effect of over 30% in size)
Procedure, shortened: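 Beta-lactamase reporter under UAS control in HEK293H PPARg-bla cells; compound treatment 17 h at 37C. Read-out: fluorescence intensity after 1 h room-temperature incubation with LiveBLAzer B/G FRET substrate.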

[4] = qHTS assay to identify small molecule antagonists of the peroxisome proliferator-activated receptor gamma (PPARg) signaling pathway - cell viability counter screen (AID 743194); note: nearly all actives have a fitted effect of over 55% in size
Procedure, shortened: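 Viability was measured as CellTiter-Glo luminescence in GeneBLAzer PPARg UAS-bla HEK293H cells. These cells had been exposed 17 h at 37 C to compounds together with rosiglitazone at 50 nM final, with the beta-lactamase readout taken in the same wells.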

[5] = qHTS assay for small molecule agonists of the antioxidant response element (ARE) signaling pathway (AID 743202; active = well fitted activation curve with a large enough effect in the signal ratio in the repeat runs, not every such curve was filed as active; the % refers to the signal ratio; note: potency is the fitted concentration of half-maximal effect)
Procedure, shortened: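 Quantitative high-throughput format in HepG2 cells bearing an integrated ARE-beta-lactamase reporter. Compound exposure lasted 16 h at 37 C, and fluorescence was read 2 h after adding LiveBLAzer B/G substrate at room temperature.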

[6] = qHTS assay for small molecule agonists of the antioxidant response element (ARE) signaling pathway - cell viability counter screen (AID 743203; calls by dose curve; note: nearly all actives have a fitted effect of over 55% in size)
Procedure, shortened: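 CellSensor ARE-bla HepG2 cells, 2,000 per well, rested 5 hrs at 37C/5% CO2, then exposed to compound in DMSO for 16 hrs; viability read as CellTiter-Glo luminescence after 30 min at room temperature, in the reporter wells.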

[7] = qHTS assay for small molecule activators of the heat shock response signaling pathway - cell viability counter screen (AID 743209); note: nearly all actives have a fitted effect of over 50% in size; note: potency is the fitted concentration of half-maximal effect
Procedure, shortened: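 CellSensor HSE-bla HeLa cells, plated overnight at 37 C/5% CO2, were exposed to compounds in DMSO for 5 h at 37 C. Viability was then read in the same wells by CellTiter-Glo luminescence after 30 min at room temperature.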

[8] = qHTS assay to identify small molecule agonists of the peroxisome proliferator-activated receptor delta (PPARd) signaling pathway - cell viability counter screen (AID 743211); note: nearly all actives have a fitted effect of over 55% in size; note: potency is the fitted concentration of half-maximal effect
Procedure, shortened: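 Luminescent ATP viability assay (CellTiter-Glo, 30 min RT) in UAS-bla HEK293H cells carrying the PPAR delta reporter construct, 3000 cells/well, after a 17 h compound treatment at 37 C.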

[9] = qHTS assay to identify small molecule antagonists of the peroxisome proliferator-activated receptor delta (PPARd) signaling pathway - cell viability counter screen (AID 743213); note: nearly all actives have a fitted effect of over 50% in size
Procedure, shortened: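 Cytotoxicity counter screen: CellTiter-Glo luminescence read 30 min after addition, in the same wells as the reporter assay. There, PPARd UAS-bla HEK293H cells (3000/well) were treated 17 h at 37 C with compound and 300 nM L165041.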

[10] = qHTS assay to identify small molecule agonists of the farnesoid-X-receptor (FXR) signaling pathway - cell viability counter screen (AID 743218); note: nearly all actives have a fitted effect of over 45% in size
Procedure, shortened: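 FXR-UAS-bla HEK 293T cells, plated 5 h at 37 C, were exposed to compounds for 16 h at 37 C. CellTiter-Glo was then added to the same wells as the bla readout; luminescence read after 30 min at room temperature.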

[11] = qHTS assay to identify small molecule antagonists of the farnesoid-X-receptor (FXR) signaling pathway - cell viability counter screen (AID 743221; active = well fitted cell-killing curve with a large enough effect in the repeat runs, not every such curve was filed as active; note: nearly all actives have a fitted effect of over 50% in size)
Procedure, shortened: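 In GeneBLAzer FXR-UAS-bla HEK 293T cells stimulated with 50 uM chenodeoxycholic acid (final), compounds acted for 16 h at 37 C. Viability was assessed afterwards by CellTiter-Glo luminescence.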

[12] = biological target: Vitamin D3 receptor (Homo sapiens) (UniProt P11473); assay: qHTS assay to identify small molecule agonists of the vitamin D receptor (VDR) signaling pathway (AID 743222; calls by dose curve)
Chain of Vitamin D3 receptor (Homo sapiens) (P11473 whole entry, looked up): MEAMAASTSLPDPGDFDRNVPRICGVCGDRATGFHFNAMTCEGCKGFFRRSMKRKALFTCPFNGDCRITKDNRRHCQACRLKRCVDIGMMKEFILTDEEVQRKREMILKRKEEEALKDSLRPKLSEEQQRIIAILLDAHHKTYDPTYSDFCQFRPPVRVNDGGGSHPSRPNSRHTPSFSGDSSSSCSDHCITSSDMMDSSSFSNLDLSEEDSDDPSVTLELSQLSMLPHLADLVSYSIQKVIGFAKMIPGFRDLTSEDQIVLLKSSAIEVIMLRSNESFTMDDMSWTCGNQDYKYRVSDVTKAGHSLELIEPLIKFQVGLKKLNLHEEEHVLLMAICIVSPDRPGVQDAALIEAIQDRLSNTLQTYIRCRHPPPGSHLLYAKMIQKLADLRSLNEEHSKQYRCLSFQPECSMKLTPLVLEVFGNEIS
Procedure, shortened: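 VDR-bla cells were plated 4 h at 37C/5% CO2, then exposed to compounds in DMSO for 16 h. After LiveBLAzer B/G FRET substrate addition and 2 h at room temperature, beta-lactamase reporter fluorescence was read.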

[13] = biological target: Vitamin D3 receptor (Homo sapiens) (UniProt P11473); assay: qHTS assay to identify small molecule antagonists of the vitamin D receptor (VDR) signaling pathway (AID 743223; active = well fitted inhibition curve with a large enough effect in the signal ratio in the repeat runs, not every such curve was filed as active; the % refers to the signal ratio)
Procedure, shortened: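 Agonist 1alpha,25-dihydroxyvitamin D3 (3 nM in well) was added with each compound to VDR-bla cells preincubated 4 h. Cells stood 16 h at 37C, then FRET substrate 2 h at room temperature; fluorescence intensity recorded.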

[14] = qHTS assay to identify small molecule agonists of the vitamin D receptor (VDR) signaling pathway - cell viability counter screen (AID 743224); note: series mostly up to about 63 µM; nearly all actives have a fitted effect of over 50% in size
Procedure, shortened: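 VDR-bla cells were preincubated 4 h at 37C/5% CO2, then exposed to compounds for 16 h. After the 2 h room-temperature bla FRET read, CellTiter-Glo was added to the same wells and luminescence read after 30 min.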

[15] = biological target: Aryl hydrocarbon receptor (Homo sapiens) (UniProt P35869); assay: qHTS assay to identify small molecule that activate the aryl hydrocarbon receptor (AhR) signaling pathway (AID 743085);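 note: HG2L7.5c1 human HepG2 liver cells with stably integrated DRE-driven firefly reporter; series mostly up to about 70 µM; nearly all actives have a fitted effect of over 15% in size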
Chain of Aryl hydrocarbon receptor (Homo sapiens) (P35869 whole entry, looked up): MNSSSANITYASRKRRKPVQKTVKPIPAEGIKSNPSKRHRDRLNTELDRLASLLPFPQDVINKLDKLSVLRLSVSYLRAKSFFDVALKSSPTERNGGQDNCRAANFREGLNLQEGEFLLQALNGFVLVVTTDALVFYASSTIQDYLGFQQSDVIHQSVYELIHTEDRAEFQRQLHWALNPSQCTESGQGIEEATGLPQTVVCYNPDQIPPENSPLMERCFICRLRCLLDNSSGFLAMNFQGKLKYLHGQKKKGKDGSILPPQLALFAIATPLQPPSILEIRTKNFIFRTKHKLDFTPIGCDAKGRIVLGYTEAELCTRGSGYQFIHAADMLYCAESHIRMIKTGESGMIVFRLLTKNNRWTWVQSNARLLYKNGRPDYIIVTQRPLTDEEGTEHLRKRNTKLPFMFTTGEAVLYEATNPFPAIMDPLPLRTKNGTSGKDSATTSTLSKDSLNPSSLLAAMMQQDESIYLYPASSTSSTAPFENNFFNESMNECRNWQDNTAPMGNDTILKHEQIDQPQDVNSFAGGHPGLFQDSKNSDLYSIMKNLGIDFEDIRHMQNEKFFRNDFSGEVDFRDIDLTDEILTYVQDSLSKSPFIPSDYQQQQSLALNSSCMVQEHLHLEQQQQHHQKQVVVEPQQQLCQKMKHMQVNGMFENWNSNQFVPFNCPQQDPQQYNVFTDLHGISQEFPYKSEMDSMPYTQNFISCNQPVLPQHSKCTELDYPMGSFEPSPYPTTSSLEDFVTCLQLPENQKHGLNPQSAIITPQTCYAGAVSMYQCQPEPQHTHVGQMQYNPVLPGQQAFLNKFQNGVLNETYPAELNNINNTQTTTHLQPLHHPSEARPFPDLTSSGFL
Procedure, shortened: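 24 h compound exposure, 37C, HepG2-derived HG2L7.5c1 cells with DRE-responsive luciferase. Readouts: fluorescence viability, then luminescence at room temperature after 30 min.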

[16] = biological target: Peroxisome proliferator-activated receptor delta (Homo sapiens) (UniProt Q03181); assay: qHTS assay to identify small molecule antagonists of the peroxisome proliferator-activated receptor delta (PPARd) signaling pathway (AID 743215; active = well fitted inhibition curve with a large enough effect in the signal ratio in the repeat runs, not every such curve was filed as active; the % refers to the signal ratio;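 note: cells stimulated with agonist L165041 at 300 nM final during compound exposure; series mostly up to about 62 µM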)
Chain of Peroxisome proliferator-activated receptor delta (Homo sapiens) (Q03181 whole entry, looked up): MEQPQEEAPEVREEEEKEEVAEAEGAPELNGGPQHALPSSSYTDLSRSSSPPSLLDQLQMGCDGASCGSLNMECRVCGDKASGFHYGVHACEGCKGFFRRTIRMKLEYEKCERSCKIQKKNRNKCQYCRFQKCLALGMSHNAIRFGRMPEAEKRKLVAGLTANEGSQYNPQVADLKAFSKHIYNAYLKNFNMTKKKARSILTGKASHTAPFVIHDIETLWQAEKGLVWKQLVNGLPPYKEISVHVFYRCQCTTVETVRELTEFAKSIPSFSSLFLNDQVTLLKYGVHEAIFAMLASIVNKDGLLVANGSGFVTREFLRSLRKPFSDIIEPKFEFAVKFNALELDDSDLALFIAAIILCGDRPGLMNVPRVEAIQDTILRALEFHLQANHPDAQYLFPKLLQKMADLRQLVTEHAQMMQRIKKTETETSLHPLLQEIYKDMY
Procedure, shortened: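 PPARd UAS-bla HEK293H cells were pre-incubated 5 h at 37 C, then given test compounds in DMSO plus agonist L165041 (300 nM final). After 17 h at 37 C, beta-lactamase FRET substrate was added; fluorescence read after 2 h at room temperature.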

[17] = qHTS assay for small molecule activators of the heat shock response signaling pathway (AID 743210; active = well fitted activation curve with a large enough effect in the signal ratio in the repeat runs, with a control signal flat, not every such curve was filed as active; the % refers to the signal ratio;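 note: HeLa cells with beta-lactamase reporter driven by heat shock elements; series mostly up to about 63 µM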)
Procedure, shortened: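 HeLa HSE-bla cells, overnight plating; cpd in DMSO 5 h, 37 C; LiveBLAzer B/G FRET substrate 2.5 h RT; fluorescence intensity read.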

[18] = biological target: Peroxisome proliferator-activated receptor delta (Homo sapiens) (UniProt Q03181); assay: qHTS assay to identify small molecule agonists of the peroxisome proliferator-activated receptor delta (PPARd) signaling pathway (AID 743212; calls by dose curve)
Procedure, shortened: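 HEK293H PPARd-bla cells; 5 h preincubation 37 C/5% CO2; compound (DMSO) 37 C; LiveBLAzer B/G FRET substrate 2 h RT; fluorescence intensity.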

[19] = biological target: Bile acid receptor (Homo sapiens) (UniProt Q96RI1); assay: qHTS assay to identify small molecule antagonists of the farnesoid-X-receptor (FXR) signaling pathway (AID 743217; active = well fitted inhibition curve with a large enough effect in the signal ratio in the repeat runs, not every such curve was filed as active; the % refers to the signal ratio)
Chain of Bile acid receptor (Homo sapiens) (Q96RI1 whole entry, looked up): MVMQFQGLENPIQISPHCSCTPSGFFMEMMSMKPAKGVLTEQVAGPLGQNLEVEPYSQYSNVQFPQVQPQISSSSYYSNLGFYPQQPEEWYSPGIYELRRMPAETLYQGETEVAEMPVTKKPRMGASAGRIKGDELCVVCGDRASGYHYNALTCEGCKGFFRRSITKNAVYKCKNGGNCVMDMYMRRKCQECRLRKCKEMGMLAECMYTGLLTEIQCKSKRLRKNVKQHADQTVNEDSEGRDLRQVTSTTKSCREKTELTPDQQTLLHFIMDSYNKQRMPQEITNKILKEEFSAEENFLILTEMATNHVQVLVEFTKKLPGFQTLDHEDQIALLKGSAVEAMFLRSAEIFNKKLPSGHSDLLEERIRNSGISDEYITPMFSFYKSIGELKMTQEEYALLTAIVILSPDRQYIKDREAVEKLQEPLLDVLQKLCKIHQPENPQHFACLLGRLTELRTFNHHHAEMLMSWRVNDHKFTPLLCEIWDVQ
Procedure, shortened: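 FXR-UAS-bla HEK 293T cells pre-incubated 5 h at 37 °C, then exposed to compounds with chenodeoxycholic acid (50 uM final) for 16 h at 37 °C. Beta-lactamase reporter read by LiveBLAzer B/G FRET substrate fluorescence after 2 h at room temperature.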

[20] = biological target: Bile acid receptor (Homo sapiens) (UniProt Q96RI1); assay: qHTS assay to identify small molecule agonists of the farnesoid-X-receptor (FXR) signaling pathway (AID 743220; active = well fitted activation curve with a large enough effect in the signal ratio in the repeat runs, not every such curve was filed as active; the % refers to the signal ratio)
Procedure, shortened: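 Beta-lactamase reporter under UAS control in GeneBLAzer FXR HEK 293T cells (5000/well) measured with LiveBLAzer FRET substrate after 2 h at room temperature. Compound exposure lasted 16 h at 37C.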

## CCCCC(CC)COC(=O)COc1ccc(Cl)cc1Cl (configuration not stated)
[1]
  Potency: inactive
[2]
  Potency: inactive
[3]
  Potency: inactive
[4]
  Potency: inactive
[5]
  Potency: inactive
[6]
  Potency: inactive
[7]
  Potency: inactive
[8]
  Potency: inactive
[9]
  Potency: inactive
[10]
  Potency: inactive
[11]
  Potency: inactive
[12]
  Potency: inactive
[13]
  outcome: inactive
[14]
  Potency: inactive

## C=CC(=O)OCCOCCOCCOCCOC(=O)C=C
[15]
  Potency: inactive
[5]
  Potency: 24.5 µM (active) and 27.1 µM (active)
[6]
  Potency: inactive
[7]
  Potency: 34.8 µM (active)
[8]
  Potency: 54.4 µM (active)
[9]
  Potency: inactive
[11]
  Potency: inactive

## CCN(CC)CCOC(=O)C(c1ccccc1)C1CCCCC1 (configuration not stated)
[1]
  Potency: inactive
[2]
  Potency: inactive
[3]
  Potency: inactive
[5]
  Potency: inactive
[6]
  Potency: inactive
[7]
  Potency: inactive
[16]
  Potency: inactive
[11]
  Potency: inactive
[12]
  Potency: inactive
[13]
  outcome: inactive
[14]
  Potency: inactive

## CCCCC(CC)COC(=O)CCCCCCCCC(=O)OCC(CC)CCCC (configuration not stated)
[1]
  Potency: inactive
[2]
  Potency: inactive
[3]
  Potency: inactive
[4]
  Potency: inactive
[5]
  Potency: inactive
[6]
  Potency: inactive
[7]
  Potency: inactive
[17]
  Potency: inactive
[8]
  Potency: inactive
[18]
  Potency: inactive
[9]
  Potency: inactive
[16]
  Potency: inactive
[19]
  Potency: inactive
[10]
  Potency: inactive
[20]
  Potency: inactive
[11]
  Potency: inactive
[12]
  Potency: inactive
[13]
  outcome: inactive
[14]
  Potency: inactive

## NC(=O)C(c1ccccc1)(c1ccccc1)[C@@H]1CCN(CCc2ccc3c(c2)CCO3)C1
[1]
  Potency: inactive
[2]
  Potency: inactive
[3]
  Potency: inactive
[4]
  Potency: inactive
[6]
  Potency: inactive
[7]
  Potency: inactive
[17]
  Potency: inactive
[8]
  Potency: inactive
[19]
  Potency: inactive
[11]
  Potency: inactive
[13]
  outcome: inactive

## C/C=C/C(=O)CC
[1]
  Potency: inactive
[2]
  Potency: inactive
[3]
  ratio activity, negative = inhibition: 6.72% [at 13.2 µM]
[5]
  activation: -1.61% [at 18.1 µM]
[6]
  viability change, negative = cytotoxic: 0.863% [at 18.1 µM]
[7]
  activity change, negative = cytotoxicity: 2.01% [at 13.2 µM]
[8]
  activity change, negative = cytotoxicity: 2.34% [at 13.2 µM]
[18]
  activation: 2.05% [at 13.2 µM]
[9]
  viability change, negative = cytotoxic: 3.59% [at 13.7 µM]
[16]
  ratio activity, negative = inhibition: 2.27% [at 13.7 µM]
[11]
  activity change, negative = cytotoxicity: -0.419% [at 13.2 µM]
[14]
  activity change, negative = cytotoxicity: 7.61% [at 13.2 µM]

## CCCCNc1ccc(C(=O)OCCOCCOCCOCCOCCOCCOCCOCCOCCOC)cc1
[1]
  Potency: inactive
[2]
  Potency: inactive
[3]
  Potency: inactive
[4]
  Potency: inactive
[6]
  Potency: inactive
[7]
  Potency: inactive
[17]
  Potency: inactive
[18]
  Potency: inactive
[9]
  Potency: inactive
[19]
  Potency: inactive
[10]
  Potency: inactive
[20]
  Potency: inactive
[11]
  Potency: inactive
[12]
  Potency: inactive
[14]
  Potency: inactive

## CCN(CC)CCNC(=O)c1cc(Br)c(N)cc1OC
[1]
  Potency: inactive
[2]
  Potency: inactive
[3]
  Potency: inactive
[4]
  Potency: inactive
[5]
  Potency: inactive
[6]
  Potency: inactive
[7]
  Potency: inactive
[17]
  Potency: inactive
[8]
  Potency: inactive
[18]
  Potency: inactive
[10]
  Potency: inactive
[11]
  Potency: inactive
[12]
  Potency: inactive
[13]
  outcome: inactive
[14]
  Potency: inactive

## COc1cc2nc(N(C)CCCNC(=O)C3CCCO3)nc(N)c2cc1OC (configuration not stated)
[1]
  Potency: inactive
[2]
  Potency: inactive
[3]
  Potency: inactive
[4]
  Potency: inactive
[5]
  Potency: 23.7 µM (active)
[6]
  Potency: inactive
[7]
  Potency: inactive
[8]
  Potency: inactive
[18]
  Potency: inactive
[16]
  Potency: inactive
[10]
  Potency: inactive
[11]
  Potency: inactive
[14]
  Potency: inactive
